Screens (PubChem BioAssay)
A selection: hits, their analogues and other compounds. The true share with any hit is near 3%.
BH1578 lux ind – inducers of Vibrio cholerae quorum light production without autoinducers, primary screen, BH1578 luxS cqsA deficient, single point; V. cholerae BH1578 lux reporter, luminescence, 6 h; activation, % at 18.7 µM; 350,000 compounds, 0.16% hits; AID 588436, 2011; in the data active means activation mostly above about 9.7%, no sharp cut-off
Mtb BioA inh – M. tuberculosis BioA enzyme inhibitors, primary screen, biochemical, plate reader, single point, HTS | purified M. tuberculosis BioA enzyme | inhibition, % at 9.99 µM | 360,000 compounds, 0.096% hits | AID 602481, 2012; in the data active means inhibition above about 40%
GDH-TPI inh – GDH-TPI coupling enzyme inhibitors, primary screen, artefact control for M. tuberculosis FBA inhibitor project, biochemical, absorbance, full deck. 360,000 compounds, 1.2% hits. inhibition, % at 4.8 µM. GDH-TPI coupled enzyme counterscreen, NADH absorbance; in the data active means inhibition above about 30%
FBA Mtb inh – Mtb FBA enzyme inhibitors, primary screen, biochemical, fluorescence, strain H37Rv. inhibition, % at 1 µM. AID 588726, 2011. 360,000 compounds, 2.3% hits. Fructose-bisphosphate aldolase (Mycobacterium tuberculosis (strain ATCC 25618 / H37Rv)), …. purified M. tuberculosis FBA, fluorescence read-out; in the data active means inhibition above about 27%
Target sequence (P9WQA3 whole entry, looked up): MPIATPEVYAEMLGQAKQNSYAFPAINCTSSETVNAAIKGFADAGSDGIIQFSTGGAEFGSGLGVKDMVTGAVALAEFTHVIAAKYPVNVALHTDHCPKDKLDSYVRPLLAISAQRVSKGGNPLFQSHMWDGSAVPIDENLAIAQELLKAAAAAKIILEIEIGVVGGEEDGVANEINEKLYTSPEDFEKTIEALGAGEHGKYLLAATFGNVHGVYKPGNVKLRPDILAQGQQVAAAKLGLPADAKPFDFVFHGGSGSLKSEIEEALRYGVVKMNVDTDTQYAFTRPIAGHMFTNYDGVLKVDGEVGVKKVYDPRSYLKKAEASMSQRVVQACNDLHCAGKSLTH
Large screens that a line does not name were inactive.

CCOC(=O)c1c(N)n(-c2ccc(N)cc2)c2nc3ccccc3nc12	none (no result: Mtb BioA inh)
CN(C)/C=C/C(=O)c1ccc(Cl)cc1	GDH-TPI inh 48.0
Cc1cc(/C=C2\C(=N)N3N=C(CC(=O)N4CCOCC4)SC3=NC2=O)c(C)n1Cc1ccccc1	none
COc1ccc(NC(=O)c2ccco2)cn1	none
COCCn1c(=S)[nH]c2cc(C(=O)N3CCc4ccccc4C3)ccc2c1=O	none (no result: Mtb BioA inh)
Cc1noc(C)c1NC(=O)Nc1ccc2c(c1)C(=O)N([C@@H](C)CO)C[C@H](C)[C@@H](CN(C)S(=O)(=O)c1ccccc1)OCCCC[C@@H](C)O2	none (no result: BH1578 lux ind, GDH-TPI inh, FBA Mtb inh)
CCCNC(=O)N1C[C@H]2[C@@H](c3ccccc31)[C@@H](CO)N2C(=O)CN1CCOCC1	none (no result: BH1578 lux ind, GDH-TPI inh, FBA Mtb inh)
Cc1cc2cc3c(=O)[nH]c(=O)nc-3n(CC(O)C(O)C(O)CO)c2cc1C (configuration not stated)	FBA Mtb inh 149.1 (no result: BH1578 lux ind, Mtb BioA inh)
Cn1c(N/N=C/c2cccs2)cc(=O)n(C)c1=O	BH1578 lux ind 33.3
Cn1cccc1/C=N/NC(=O)CNc1ccc2ccccc2c1	none
O=C(Nc1ccc([N+](=O)[O-])cc1)Nc1ccc2[nH]c(=O)[nH]c2c1	none
COc1ccc(CC(=O)N/N=C/C=C/c2ccc3c(c2)OCO3)cc1OC	GDH-TPI inh 35
O=C(N/C(=C/c1cccs1)c1nc2ccccc2[nH]1)c1ccccc1	GDH-TPI inh 32.8 (no result: BH1578 lux ind)
NSc1nc(N)c2nc(-c3ccccc3)c(-c3ccccc3)nc2n1	none
Cc1ccn(CC(=O)N/N=C/c2cc([N+](=O)[O-])ccc2O)n1	GDH-TPI inh 49.4
CCc1cc(=O)oc2cc(OCC(=O)NCc3ccccn3)ccc12	none
Cc1[nH]n(-c2ccccc2)c(=O)c1C(=O)c1ccccc1	none
COc1ccc(/C=C/C(=O)c2ccc(OC)cc2OC)cc1	GDH-TPI inh 38.2
C[C@H](CO)N1C[C@H](C)[C@H](CN(C)Cc2ccc(Cl)c(Cl)c2)Oc2ccc(NC(=O)Cn3cnnn3)cc2CC1=O	none (no result: BH1578 lux ind, GDH-TPI inh, FBA Mtb inh)
CC(C)CN(Cc1c(O)ccc2c3c(c(=O)oc12)CCC3)CC(C)C	FBA Mtb inh active (no result: Mtb BioA inh)
COc1cc(OC)c(OC)cc1/C=N/NC(=S)NCCN1CCOCC1	none (no result: Mtb BioA inh)
COc1cc2c(cc1OC)C(C)=NC1(CCCCC1)C2	FBA Mtb inh 185.7
C[C@@H]1CN([C@@H](C)CO)C(=O)Cc2cc(NS(=O)(=O)c3ccccc3)ccc2O[C@@H]1CN(C)CC1CC1	none (no result: BH1578 lux ind, GDH-TPI inh, FBA Mtb inh)
O=C(COc1ccccc1F)Nc1nnc(-c2ccncc2)s1	none
CC(=O)N1N=C(c2cccc(NS(C)(=O)=O)c2)CC1c1cccs1 (configuration not stated)	GDH-TPI inh 65
COc1ccc(S(=O)(=O)N(C)C[C@H]2OCCCC[C@H](C)Oc3ccc(NC(=O)Nc4c(C)noc4C)cc3C(=O)N([C@@H](C)CO)C[C@@H]2C)cc1	none (no result: BH1578 lux ind, GDH-TPI inh, FBA Mtb inh)
NC(=O)CSc1nc2sc(-c3ccccc3)cc2c(=O)n1N	GDH-TPI inh 35
CO[C@@H]1CN(C)C(=O)c2ccc(NC(=O)C3CC3)cc2OC[C@@H](C)N(CC2CC2)C[C@H]1C	none (no result: BH1578 lux ind, GDH-TPI inh, FBA Mtb inh)
CC(=O)/C(=C(/O)c1ccccc1)c1nc2ccccc2[nH]1	none
Cc1noc(C)c1NC(=O)N(C)C[C@H]1Oc2ncc(C#CCN(C)C)cc2C(=O)N([C@H](C)CO)C[C@@H]1C	none (no result: BH1578 lux ind, GDH-TPI inh, FBA Mtb inh)
Cc1nc(/C=[N+](\[O-])C(C)(C)/C=N/O)n(O)c1C	GDH-TPI inh 30.9
Cc1cc(OCC(=O)NC(Cc2ccc(Cl)cc2)C(=O)O)c2c(C)cc(=O)oc2c1 (configuration not stated)	FBA Mtb inh 74.1
CCN(CC)C(=O)CSc1n[nH]c(=O)n1CCc1ccccc1	FBA Mtb inh 148.2
COC(=O)C[C@@H]1CC[C@@H]2[C@@H](COc3ccc(NC(=O)Nc4ccc(C)cc4)cc3C(=O)N2C)O1	none (no result: BH1578 lux ind, GDH-TPI inh, FBA Mtb inh)
CCN(CC)c1ccc(C=Nc2ccc(C)cc2)c(O)c1	GDH-TPI inh 45.3
COc1cccc(/C=C2/SC(=O)N(CC(=O)N3CCc4ccccc4C3)C2=O)c1OCC(=O)O	GDH-TPI inh 32.1
Cc1noc(C)c1NC(=O)Nc1ccc2c(c1)CC(=O)N([C@@H](C)CO)C[C@@H](C)[C@H](CN(C)C(=O)Nc1cccc3ccccc13)O2	none (no result: BH1578 lux ind, GDH-TPI inh, FBA Mtb inh)
O=C(N/N=C/c1ccc2c(c1)OCO2)c1ccccn1	GDH-TPI inh 41
COCCNC(=O)C[C@H]1CC[C@@H]2[C@@H](COc3ccc(NC(=O)c4cnccn4)cc3C(=O)N2C)O1	none (no result: BH1578 lux ind, GDH-TPI inh, FBA Mtb inh)
